Sm TGR inh = qHTS Assay for the Inhibitors of Schistosoma Mansoni Peroxiredoxins. Schistosoma mansoni thioredoxin glutathione reductase (TGR), Q962Y6. purified TGR, DTNB reduction, TNB absorbance 405 nm. Potency, µM (series often up to 114 µM), without a hit: at the top dose activity change, negative = inhibition, hits mostly inhibitors. hit rate 3% among 360,000. AID 485364, 2010; note: nearly all actives have a fitted effect of over 60% in size
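First, TGR (20 nM dispensed) and NADPH were mixed with compound. Second, a 15 min room-temperature incubation followed. Third, further NADPH and then DTNB were added to start the reaction. Finally, TNB absorbance was monitored kinetically.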
AmpC no deterg = qHTS Inhibitors of AmpC Beta-Lactamase (assay without detergent); AmpC nitrocefin hydrolysis, absorbance 480 nm, 0.0001% Triton; P00811; Potency, µM (doses to about 57.1 µM), for the others: at the top dose activity change, negative = inhibition, most hits filed as inhibitors; hit rate 0.52% among 330,000;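 note: plate controls were no compound for no effect and no enzyme for full effect; nearly all actives have a fitted effect of over 20% in size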
Target sequence (P00811 whole entry, looked up): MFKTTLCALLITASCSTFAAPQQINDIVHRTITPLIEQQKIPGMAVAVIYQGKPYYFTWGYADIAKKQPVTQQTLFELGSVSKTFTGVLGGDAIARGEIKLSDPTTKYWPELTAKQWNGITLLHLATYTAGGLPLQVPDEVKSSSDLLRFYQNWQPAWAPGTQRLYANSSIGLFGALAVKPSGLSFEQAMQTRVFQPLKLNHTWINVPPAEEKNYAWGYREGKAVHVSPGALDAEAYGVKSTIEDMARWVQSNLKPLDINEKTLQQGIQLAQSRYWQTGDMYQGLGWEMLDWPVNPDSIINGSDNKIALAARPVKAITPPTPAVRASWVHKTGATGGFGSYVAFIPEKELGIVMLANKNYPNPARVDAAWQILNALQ
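20 mM phosphate pH 7.0 + 0.01% (detergent screen) or 0.0001% Triton X-100; 5.3 nM AmpC reagent; cpd preinc 15 min RT; nitrocefin (800 uM stock) to start; A480 q20 s × 4 min; Activity was normalised to no-enzyme and no-compound control wells.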
AmpC inh detg = qHTS Inhibitors of AmpC Beta-Lactamase (assay with detergent); AmpC hydrolysis of nitrocefin, absorbance 480 nm, 0.01% Triton; Potency, µM (series often up to 114 µM), inactives show top-dose activity change, negative = inhibition, usual class: inhibitors; hit rate 0.041% among 370,000; AID 485294, 2010;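 note: 0% = no-compound wells and -100% = no-enzyme wells; nearly all actives have a fitted effect of over 25% in size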
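AmpC (5.3 nM in the dispensed reagent) in 20 mM phosphate pH 7.0 with 0.01% (detergent screen) or 0.0001% Triton X-100 was preincubated with compounds for 15 min at room temperature. Nitrocefin was then added from an 800 uM solution, and hydrolysis was followed at 480 nm.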
* hit, by the source's call; ? = inconclusive; · = not tested or not shown. This is a sample that favours compounds with a hit; in the whole collection about 3.3% have one here. Calls come from the whole dose curve; as a rule, active = well fitted curve in the direction sought with a large enough effect; inconclusive = small, poorly fitted or top-dose-only effect, or another doubt; inactive = no such curve, though single readings can be large; an effect the other way counts as inactive or inconclusive. Unless noted, % is set by controls: 0 for no effect and ±100 for the full control effect; potency is the fitted concentration of half-maximal effect.

SMILES	Sm TGR inh	AmpC no deterg	AmpC inh detg
Cc1ccc(N2C(=O)C3C4C=CC(CNC(=S)N5CCN(c6ccccc6)CC5)(O4)C3C2=O)cc1 (stereo not drawn)	2.5µM*	-8%	2%
COc1cccc(CNC(=O)CSc2nnc(C)c3c(C)n(-c4ccccc4)nc23)c1OC	-4%	·	25%
CCn1ccc2c(OCC(=O)Nc3ccc(OC)cc3OC)cccc2c1=O	1%	·	0%
COc1nc2ccccc2nc1CCC(=O)O	0.1µM*	-14%	9%
COc1cccc(C(=O)NC2CC(=O)N(c3ccc4c(c3)OCCO4)C2)c1OC (stereo not drawn)	8%	·	2%
N#C/C(=C\c1ccco1)Sc1nc2ccccc2s1	40µM*	-19%	1%
Cc1[nH]n(-c2ccc(Cl)cc2)c(=O)c1/C=N/c1nnc(-c2ccccc2)s1	-1%	-16%	-11%
O=C(O)c1cccc(NC(=S)NC(=O)c2ccc(-c3ccccc3)cc2)c1	·	-26%	0%
Cc1ccc2ncccc2c1NC(=S)NC(=O)c1ccccc1	20µM*	-17%	?
Cc1cc2n(n1)SC(Nc1cc(Cl)ccc1Cl)N2 (stereo not drawn)	16µM*	-29%	?
O=C(c1ccco1)N1CCN(C(=O)c2cccs2)CC1	-5%	-22%	-7%
O=C1OC(c2ccccc2)=N/C1=C\C=C\c1ccco1	?	-19%	0%
Cc1noc(Cn2c(=O)c3ccccc3n(CC(=O)Nc3ccc(C(C)C)cc3)c2=O)n1	-5%	·	-8%
Cc1ccc(C)n1-c1ccc(N2CCOCC2)c([N+](=O)[O-])c1	35µM*	13%	-4%
COc1ccc(C2CC(=O)C(CS(=O)(=O)c3ccccc3)C(=O)C2)cc1 (stereo not drawn)	1µM*	-24%	3%
O=C(NCc1ccco1)C1CCN(S(=O)(=O)N2CCOCC2)CC1	50µM*	-17%	-4%
CCCN1CCN(CCCNC(=O)c2ccc3c(c2)sc2nc(-c4ccc(OC)cc4)cn23)CC1	-3%	·	5%
COc1cccc(NC2=C(Cl)C(=O)OC2OC(=O)c2ccco2)c1 (stereo not drawn)	7.9µM*	-38%	-1%
COC(=O)c1c(SC)nc2ccccc2c1OCc1cc(C)ccc1C	19%	·	7%
COc1ccc2c(c1)CC/C(=C\Nc1ccc3c(c1)OCO3)C2=O	6.3µM*	10µM*	-8%
O=C(CSc1nnc(NC(=O)C2CC(=O)N(c3ccccc3)C2)s1)NCc1ccco1 (stereo not drawn)	45µM*	-41%	2%
Clc1cccc(-n2ncc3c(Nc4ccc5c(c4)OCCO5)ncnc32)c1	-1%	·	10%
O=C(NCCc1csc2nc(-c3cccc(F)c3)nn12)c1ccc(Br)o1	-9%	·	9%
CCc1ccc(CN(Cc2ccco2)c2cnc(S(C)(=O)=O)nc2C(=O)Nc2c(C)cccc2C)cc1	-1%	·	-2%
Cc1ccc(-n2nnnc2CNC(=O)c2ccccc2)cc1C	8%	·	19%
SMILES	Sm TGR inh	AmpC no deterg	AmpC inh detg
O=C(C1=C(O)C(=O)N(CCN2CCOCC2)C1c1ccc(F)cc1)c1cccs1 (stereo not drawn)	-23%	-10%	-6%
CCOC(=O)c1cc(S(=O)(=O)Nc2ccccc2OCC)[nH]n1	-4%	·	-4%
COc1cc(/C=C2\C(=N)N3N=CSC3=NC2=O)ccc1OS(=O)(=O)c1ccccc1[N+](=O)[O-]	-30%	-50%	-11%
COc1cccc(-n2c(=O)c3sc4ccccc4c3n(CC(=O)Nc3ccccc3OC)c2=O)c1	3%	·	1%
COc1cc(NC(=O)CC(C)n2ccnc2)cc(OC)c1 (stereo not drawn)	1%	-4%	-4%
CCN(CC)CCNC(=O)c1sc2ncccc2c1-n1cccc1	-1%	·	4%
CCc1ccc(NS(=O)(=O)c2ccc(-c3cc(C)no3)cc2)cc1	-1%	·	2%
Cn1c(O)c(/C=N/NC(=O)c2ccncc2)c(=O)n(C)c1=S	20µM*	-37%	?
Oc1ccc2cc(Br)ccc2c1CN1CCCC1	32µM*	-54%	-12%
Cc1ccc(-c2nnn3c2nc(NCC(C)c2ccccc2)c2ccccc23)cc1 (stereo not drawn)	-17%	·	1%
Cc1ccc(CNC(=O)CCc2c(C)c3cc4c(C)coc4cc3oc2=O)cc1	-3%	·	9%
Cc1ccc(C)c(N2CCN(S(=O)(=O)c3ccc4oc(=O)c5ncn(C)c5c4c3)CC2)c1	-4%	·	-5%
CSc1oc(-c2ccc(F)cc2)nc1S(=O)(=O)c1ccc(F)cc1	-2%	-9%	-5%
Cc1c(C(=O)N2CCCCCC2)c(S(=O)(=O)N(Cc2ccccc2)C(C)(C)C)c(C)n1C	-7%	·	22%
COc1cc(/C=C2\N=C(C)OC2=O)cc(Cl)c1OC(C)=O	10µM*	-12%	-6%
CCN(CC)S(=O)(=O)c1nnc(NC(=O)c2ccco2)s1	-35%	-32%	1%
COc1cccc(C(=O)Nc2cccc(-c3nc4ncccn4c3C)c2)c1	0%	·	3%
COCCCn1c(-c2ccc(OC)cc2)nc2c1c(=O)[nH]c(=O)n2Cc1ccccc1	-5%	-10%	8%
CCC(=O)N1c2ccc(S(=O)(=O)NCc3ccc(F)cc3)cc2CC1C (stereo not drawn)	19%	·	4%
Cc1ccc(-c2csc3ncn(-n4c(C)ccc4C)c(=O)c23)o1	6.3µM*	14%	-8%
CCOc1ccc(CN(CCc2ccc3c(c2)OCO3)Cc2cc(OC)c(OC)cc2OC)cc1	10%	·	13%
Cc1ccc(NC(=O)CN(C)S(=O)(=O)c2ccc3c(c2)n(C)c(=O)c(=O)n3C)cc1C	-3%	·	0%
Cc1cccc(C)c1NC(=O)c1nc(S(=O)(=O)Cc2ccccc2)ncc1Cl	13µM*	-32%	-2%
CCCOC(=O)C1[C@H]2C(=O)N(Cc3ccco3)C[C@]23C=C[C@H]1O3 (stereo partly drawn)	25µM*	57%	-13%
COc1ccc(C(=O)NCc2nnc(SCC(=O)Nc3ccc(F)cc3)n2-c2ccccc2)cc1	-4%	·	-10%
SMILES	Sm TGR inh	AmpC no deterg	AmpC inh detg
CCOc1ccc(CNC(=O)c2cc3c(=O)n(Cc4cccs4)ccc3nc2C)cc1	7%	·	8%
CC(C)c1ccc(NC(=O)CCNS(=O)(=O)c2ccc3c(c2)oc(=O)n3C)cc1	7%	·	8%
Cc1ccc(/C=C/C(=O)N2CCN(S(=O)(=O)c3c(C)c(C)cc(C)c3C)CC2)o1	10µM*	53%	-8%
Cn1nnnc1SCCCNCc1cc(Br)ccc1OCc1ccccc1F	0%	·	-1%
CCOC(=O)c1cc(-c2ccc(C)cc2)nn1Cc1ccccc1	0%	·	7%
COc1ccc(S(=O)(=O)c2c(O)c3ccc(C(=O)NCc4ccccc4)cc3[nH]c2=O)cc1	-1%	·	-5%
CC(=O)NC(=C(Cl)Cl)S(=O)(=O)c1ccccc1	?	3%	?
COc1ccc(/C=N/Nc2nc(=O)[nH]nc2C)cc1[N+](=O)[O-]	-6%	-6%	-3%
CCOc1cc(-c2nnc(SCC(=O)NCCCOC)nc2-c2ccc(OC)c(OCC)c2)ccc1OC	-5%	·	-4%
O=C(NC1CCCC1)c1ccc2c(c1)N(Cc1ccccc1F)C(=O)c1ccccc1S2	11%	·	6%
Nc1ccccc1Nc1cc(-c2ccccc2)[nH]n1	4%	1.1µM*	1%
